# Inconclusive results are not listed. Calls of active or inactive are those of the source. Unless noted, calls follow the shape of the dose curve; as a rule, active = well fitted curve in the direction sought with a large enough effect; inconclusive = small, poorly fitted or top-dose-only effect, or another doubt; inactive = no such curve, though single readings can be large; an effect the other way counts as inactive or inconclusive.
# What was measured:
# [1] = molecular target: Lysosomal acid glucosylceramidase (Homo sapiens) (UniProt P04062); assay: Glucocerebrosidase-p2 (AID 348; in the data active = potency below about 10 µM; also: potency is read from the fitted curve at half-maximal effect); settings: purified GBA, blue fluorogenic substrate, 40 min
# Outline: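 Normal human glucocerebrosidase (0.2 nM) with blue fluorogenic substrate (80 uM final) in citrate/phosphate pH 5.9 with 10mM sodium taurocholate, 0.01% tween-20; 40 min RT, NaOH/glycine stop; fluorescence Ex 365/Em 440; AC50 from a titration from 0.6 nM upwards.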
# [2] = AP1 Signaling Pathway (AID 357; active = well fitted curve in either direction with a large enough effect, not every such curve was filed as active; also: % is scaled to controls: 0 for no effect and ±100 for the full control effect); settings: ME-180 AP-1-bla reporter, EGF-induced, beta-lactamase ratio, 5 h; at 7.69 µM (top of the series) unless noted
# Outline: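 AP-1-bla ME-180 cells with beta-lactamase reporter under AP-1 response element, stimulated with EC50 EGF; compounds titrated, 5 hours at 37 degrees Celsius. CCF4 read at 460/530 nm ratio; positive and negative modulators judged by AC50.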
# [3] = molecular target: Cytochrome P450 1A2 (Homo sapiens) (UniProt P05177); assay: p450-cyp1a2 (AID 410; calls by dose curve; also: potency is read from the fitted curve at half-maximal effect); settings: recombinant CYP1A2, luciferin-ME demethylation, luminescence; series mostly up to 57 µM
# Outline: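 O-Demethylation of luciferin 6' methyl ether by human CYP1A2 is monitored as luciferase luminescence. Substrate sits at Km (100uM); enzyme is 20nM. Values are scaled to 57 uM furafylline as maximal inhibition.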
# [4] = NFAT Signaling Pathway (AID 444; active = well fitted curve in either direction with a large enough effect, not every such curve was filed as active;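 also: carbachol stimulus at about its EC50 of 1 µM final; % is scaled to controls: 0 for no effect and ±100 for the full control effect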); settings: Jurkat NFAT-bla M1, carbachol, beta-lactamase ratio, 5 h; at 7.69 µM (top of the series) unless noted
# Outline: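 Jurkat cells carrying an NFAT-driven β-lactamase reporter and co-transfected muscarinic M1 receptor were treated with compound plus carbachol (1 uM final, an EC50 level) for 5 h at 37 °C. CCF4 loading followed for 1 h at RT; 460/530 nm ratio gave %activity.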
# [5] = Stat Signaling Pathway (AID 446; active = well fitted curve in either direction with a large enough effect, not every such curve was filed as active;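 also: ME-180 cervical cancer cells given 40 pM IL-6 alongside compound; SIE-controlled beta-lactamase reporter measured as 460/530 nm FRET emission ratio; % is scaled to controls: 0 for no effect and ±100 for the full control effect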); settings: ME-180 (cervical carcinoma) SIE beta-lactamase reporter, IL-6 stimulated, 5 h; at 7.69 µM (top of the series) unless noted
# Outline: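 Normalization used AC90 stimulation (300 pM IL-6) and AC90 inhibition (125 nM pan-JAK inhibitor at 40 pM IL-6). The underlying signal is SIE-driven beta-lactamase in ME-180 cells after 5 h IL-6 exposure with compound.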
# [6] = molecular target: Glucocorticoid receptor (Homo sapiens) (UniProt P04150); assay: GR-GFP Redistribution (AID 450;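 active = compounds whose dose series gives a full or clear partial fitted curve of increased nuclear translocation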; also: potency is read from the fitted curve at half-maximal effect); settings: U2OS GR-GFP nuclear translocation, laser cytometry, 2 h
# [7] = molecular target: Glucocorticoid receptor (Homo sapiens) (UniProt P04150); assay: GR-EFC Redistribution (AID 451; calls by dose curve; also: potency is read from the fitted curve at half-maximal effect); settings: CHO-K1 GR-EFC translocation, beta-gal luminescence, 2 h
# Outline: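 CHO-K1 cells stably expressing nuclear-localized β-gal enzyme acceptor and GR fused C-terminally to the enzyme donor fragment; ligand-driven nuclear translocation restores β-gal by complementation. Compounds titrated up to 46 uM final, 2 h at 37 °C; luminescence read.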
# [8] = molecular target: Mitogen-activated protein kinase 10 (Mus musculus) (UniProt Q61831); assay: JNK3 AlphaScreen Assay (AID 530; active = well fitted curve in either direction with a large enough effect, not every such curve was filed as active;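 also: kinase came from lysate of stimulated human HepG2 cells; signal reports phosphorylation of biotinylated GST-cJun 1-79 at Ser73 with 10 µM ATP; % is scaled to controls: 0 for no effect and ±100 for the full control effect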); settings: JNK3 lysate, c-Jun phosphorylation; series mostly up to 57.1 µM
# Outline: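 Phosphorylation of biotinylated GST-cJun(1-79) at Ser73 is measured by AlphaScreen proximity luminescence. Enzyme is JNK3 in HepG2 lysates activated with interleukin-1beta and tumor necrosis factor alpha; ATP is 10 uM final.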
# [9] = qHTS Assay for Lipid Storage Modulators (AID 1519; calls by dose curve); settings: Drosophila S3 cells, BODIPY lipid droplet/cell ratio, laser cytometry, cells loaded with oleic acid; for activity change, negative = inhibition: at 57.5 µM (top of the series)
# Outline: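 Cells seeded at 5,000 per well were treated with compounds over a concentration series and loaded with oleic acid (400 uM, as added). Lipid droplet fluorescence (488 nm excitation, 500-530 nm channel) was read by laser-scanning cytometry and normalized to 20 uM Triacsin C.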
# [10] = molecular target: Dual specificity protein kinase CLK4 (Homo sapiens) (UniProt Q9HAZ1); assay: qHTS Assay for Inhibitors of CDC-like Kinase 4 (Kinase-Glo Assay) (AID 1770); settings: recombinant Clk4, Kinase-Glo ATP depletion luminescence; series mostly up to 66.7 µM; also: % is scaled to controls: 0 for no effect and ±100 for the full control effect; nearly all actives have a fitted effect of over 65% in size
# Outline: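 Inhibition was judged from remaining ATP, measured by Ultra-Glo luciferase bioluminescence after Clk4 (25 nM) had acted on RS peptide at 1 uM ATP for 4.5 hours, room temperature.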
# [11] = molecular target: Dual specificity protein kinase CLK4 (Homo sapiens) (UniProt Q9HAZ1); assay: qHTS Assay for Inhibitors of CDC-like Kinase 4 (ADP-Glo Assay) (AID 1771); settings: recombinant CLK4, ADP-Glo luminescence; series mostly up to 80 µM; also: % is scaled to controls: 0 for no effect and ±100 for the full control effect; nearly all actives have a fitted effect of over 70% in size
# Outline: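 Compounds are pin-transferred onto substrate mix (100 uM RS peptide, 1 uM ATP), then 25 nM Clk4 is added. After 1 hr at room temperature, ADP-Glo reagent runs 45 min, detection reagent 30 min, then luminescence is read.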
# [12] = molecular target: Dual specificity protein kinase CLK4 (Homo sapiens) (UniProt Q9HAZ1); assay: qHTS Assay for Inhibitors of CDC-like Kinase 4 (ADP-FP Assay) (AID 1795); settings: Transcreener ADP fluorescence polarization; series mostly up to 50 µM;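 also: recombinant human CLK4 phosphorylating RS repeat peptide at 1 µM ATP; % is scaled to controls: 0 for no effect and ±100 for the full control effect; nearly all actives have a fitted effect of over 60% in size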
# Outline: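 Inhibition of ADP formation by 6.25 nM Clk4 is measured using 1 uM ATP and 100 uM RS repeat peptide over one hour. Produced ADP displaces a fluorescent tracer from antibody, lowering polarization.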
# [13] = molecular target: Ubiquitin carboxyl-terminal hydrolase 1 (Homo sapiens) (UniProt O94782); assay: Inhibitors of USP1/UAF1: Pilot qHTS (AID 504865); settings: purified USP1/UAF1, Ub-rhodamine cleavage fluorescence; series mostly up to 54.9 µM;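 also: rhodamine fluorescence freed from ubiquitin-rhodamine substrate followed over time; top concentration of the series differs between compounds; % is scaled to controls: 0 for no effect and ±100 for the full control effect; nearly all actives have a fitted effect of over 35% in size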
# Outline: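 Kinetic fluorescence assay: 1nM USP1/UAF1, 15 min compound preincubation, then 150nM Ub-Rho; 480/540 nm.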
# [14] = Primary qHTS for small molecule stabilizers of the endoplasmic reticulum resident proteome: Secreted ER Calcium Modulated Protein (SERCaMP) assay (AID 1508630); settings: SH-SY5Y GLuc-SERCaMP (Gaussia luciferase released on ER calcium loss) secretion, thapsigargin, luminescence; series mostly up to 38.4 µM; also: % is scaled to controls: 0 for no effect and ±100 for the full control effect
# Outline: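 The SH-SY5Y reporter protocol was run at 3 concentrations up to 38.3 uM (primary) or 11 concentrations (follow-up): 16 h compound, 100 nM thapsigargin for 4 h, then extracellular luciferase luminescence.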
# [15] = molecular target: 3',5'-cyclic-AMP phosphodiesterase 4B (Homo sapiens) (UniProt Q07343); assay: qHTS Assay for Inhibitors of PDE-IV (AID 607; active = well fitted activation curve with a large enough effect in the main read-out, with a control signal flat, not every such curve was filed as active; also: % of control where 0% means no effect); settings: HEK293 ACTOne CNG channel cells, membrane potential fluorescence; series mostly up to 22.9 µM
# Outline: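 HEK293 ACTOne cells with CNG channel (1000/well), endogenous PDE4; membrane potential dye, compounds up to 22.9 uM final. Fluorescence Ex 535/Em 590; RO 20-1724 (100 uM final) as reference.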
# [16] = molecular target: Rap guanine nucleotide exchange factor 3 (Homo sapiens) (UniProt O95398); assay: Confirmatory qHTS for antagonist of cAMP-regulated guanine nucleotide exchange factor 3 (EPAC1) (AID 1645880); settings: EPAC1 Rap1B-BODIPY-GDP exchange, fluorescence; series mostly up to 115 µM;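 also: plate controls were DMSO only for no effect and full effect of the ATA control for full effect; nearly all actives have a fitted effect of over 55% in size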
# Outline: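 Released BODIPY-GDP fluoresces less than Rap1-bound BODIPY-GDP; the signal is followed at 480/540 nm at 5-min intervals over 30 min, after 5 min at room temperature. Reactions contain 100 nM EPAC1, 250 nM RAP1B-BODIPY-GDP and 50 uM GDP; results are normalized to ATA and DMSO.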
# [17] = molecular target: Rap guanine nucleotide exchange factor 4 (Homo sapiens) (UniProt Q8WZA2); assay: Confirmatory qHTS for antagonist of cAMP-regulated guanine nucleotide exchange factor 4 (EPAC2) (AID 1645885); settings: EPAC2 Rap1B-BODIPY-GDP exchange fluorescence, biochemical; series mostly up to 114 µM; also: % is scaled to controls: 0 for no effect and ±100 for the full control effect; nearly all actives have a fitted effect of over 25% in size
# [18] = molecular target: Cytochrome P450 3A4 (Homo sapiens) (UniProt P08684); assay: qHTS Assay for Activators of Cytochrome P450 3A4 (AID 885); settings: recombinant CYP3A4, Luciferin-PPXE luminescence, 60 min; series mostly up to 57.1 µM; also: nearly all actives have a fitted effect of over 65% in size
# Outline: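 Human CYP3A4 dealkylates Luciferin-PPXE to luciferin, which luciferase detection converts to light. Substrate was at its KM (25uM), buffer 200mM KPO4, reaction 60 min at RT.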
# [19] = molecular target: Rap guanine nucleotide exchange factor 3 (Homo sapiens) (UniProt O95398); assay: Confirmatory qHTS for agonist of cAMP-regulated guanine nucleotide exchange factor 3 (EPAC1) (AID 1645881); settings: EPAC1 Rap1B BODIPY-GDP exchange fluorescence, 100% = cAMP control response; series mostly up to 154 µM;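 also: EPAC1 catalysed release of BODIPY-GDP from Rap1B seen as fluorescence loss; nearly all actives have a fitted effect of over 75% in size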
# [20] = molecular target: Rap guanine nucleotide exchange factor 4 (Homo sapiens) (UniProt Q8WZA2); assay: Confirmatory qHTS for agonist of cAMP-regulated guanine nucleotide exchange factor 4 (EPAC2) (AID 1645884); settings: EPAC2 GEF activity, Rap1B-BODIPY-GDP fluorescence, percent relative to cAMP agonist control; series mostly up to 154 µM;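 also: nucleotide exchange releases bodipy-GDP from Rap1 and this lowers its fluorescence; % is scaled to controls: 0 for no effect and ±100 for the full control effect; nearly all actives have a fitted effect of over 65% in size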
# [21] = measured here: cell count channel max response
# [22] = measured here: lipid channel max response
# Cytochrome P450 1A2 (Homo sapiens), sequence (P05177 whole entry, looked up): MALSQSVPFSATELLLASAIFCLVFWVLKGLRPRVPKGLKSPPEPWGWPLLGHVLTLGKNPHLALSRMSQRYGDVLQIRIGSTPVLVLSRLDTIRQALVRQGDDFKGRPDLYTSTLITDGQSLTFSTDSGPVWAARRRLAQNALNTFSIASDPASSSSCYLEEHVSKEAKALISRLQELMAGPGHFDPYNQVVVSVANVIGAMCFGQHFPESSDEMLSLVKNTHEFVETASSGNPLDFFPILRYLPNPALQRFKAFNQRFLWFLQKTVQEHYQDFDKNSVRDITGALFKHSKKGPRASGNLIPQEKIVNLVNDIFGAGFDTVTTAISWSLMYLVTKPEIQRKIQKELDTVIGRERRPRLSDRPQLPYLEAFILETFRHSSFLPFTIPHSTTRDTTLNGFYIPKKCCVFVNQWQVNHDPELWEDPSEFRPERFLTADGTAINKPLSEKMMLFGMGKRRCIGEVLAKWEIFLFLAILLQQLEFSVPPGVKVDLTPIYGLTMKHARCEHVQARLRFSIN
# 3',5'-cyclic-AMP phosphodiesterase 4B (Homo sapiens), sequence (Q07343 whole entry, looked up): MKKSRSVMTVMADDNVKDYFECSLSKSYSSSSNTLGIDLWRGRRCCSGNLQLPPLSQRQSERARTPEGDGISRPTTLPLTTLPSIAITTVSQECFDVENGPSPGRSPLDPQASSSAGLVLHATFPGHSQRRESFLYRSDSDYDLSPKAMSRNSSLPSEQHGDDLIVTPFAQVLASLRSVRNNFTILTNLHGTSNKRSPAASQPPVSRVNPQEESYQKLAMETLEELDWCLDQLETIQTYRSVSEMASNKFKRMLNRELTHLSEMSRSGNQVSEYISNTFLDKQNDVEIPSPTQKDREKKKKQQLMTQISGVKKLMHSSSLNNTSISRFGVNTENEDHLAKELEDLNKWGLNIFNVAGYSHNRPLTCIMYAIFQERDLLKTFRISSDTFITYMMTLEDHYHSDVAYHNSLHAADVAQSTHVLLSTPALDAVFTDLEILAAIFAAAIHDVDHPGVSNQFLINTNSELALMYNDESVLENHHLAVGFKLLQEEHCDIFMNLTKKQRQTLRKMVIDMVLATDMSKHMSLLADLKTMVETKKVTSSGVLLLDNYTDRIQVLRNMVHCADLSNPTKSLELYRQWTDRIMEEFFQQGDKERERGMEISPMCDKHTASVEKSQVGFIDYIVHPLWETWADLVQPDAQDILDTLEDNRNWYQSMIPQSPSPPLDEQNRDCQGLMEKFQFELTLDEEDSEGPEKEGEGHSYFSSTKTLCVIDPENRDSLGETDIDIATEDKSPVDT
# Rap guanine nucleotide exchange factor 4 (Homo sapiens), sequence (Q8WZA2 whole entry, looked up): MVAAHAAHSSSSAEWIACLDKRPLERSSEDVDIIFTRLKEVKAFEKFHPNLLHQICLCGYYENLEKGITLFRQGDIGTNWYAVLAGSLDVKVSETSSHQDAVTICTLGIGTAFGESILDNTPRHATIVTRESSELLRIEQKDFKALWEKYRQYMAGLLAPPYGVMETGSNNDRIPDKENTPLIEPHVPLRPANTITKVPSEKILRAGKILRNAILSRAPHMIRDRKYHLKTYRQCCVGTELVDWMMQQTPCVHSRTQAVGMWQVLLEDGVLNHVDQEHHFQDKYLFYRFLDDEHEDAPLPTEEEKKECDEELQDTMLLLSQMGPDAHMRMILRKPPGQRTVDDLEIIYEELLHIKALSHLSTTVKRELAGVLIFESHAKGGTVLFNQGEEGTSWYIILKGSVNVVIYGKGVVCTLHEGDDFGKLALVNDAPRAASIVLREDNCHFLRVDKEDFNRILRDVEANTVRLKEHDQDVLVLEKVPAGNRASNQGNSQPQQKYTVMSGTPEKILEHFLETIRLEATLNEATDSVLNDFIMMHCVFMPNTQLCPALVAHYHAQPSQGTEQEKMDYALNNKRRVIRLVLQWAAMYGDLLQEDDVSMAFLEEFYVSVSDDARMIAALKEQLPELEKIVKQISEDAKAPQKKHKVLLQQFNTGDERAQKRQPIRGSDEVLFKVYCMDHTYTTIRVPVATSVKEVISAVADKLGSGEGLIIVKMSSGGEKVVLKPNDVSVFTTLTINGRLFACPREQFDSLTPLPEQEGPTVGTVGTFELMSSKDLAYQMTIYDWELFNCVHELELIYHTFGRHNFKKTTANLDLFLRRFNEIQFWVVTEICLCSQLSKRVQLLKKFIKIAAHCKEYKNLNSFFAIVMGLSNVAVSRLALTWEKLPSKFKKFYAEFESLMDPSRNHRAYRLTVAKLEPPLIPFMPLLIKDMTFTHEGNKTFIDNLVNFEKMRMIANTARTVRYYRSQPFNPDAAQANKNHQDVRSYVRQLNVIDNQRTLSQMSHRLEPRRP
# Lysosomal acid glucosylceramidase (Homo sapiens), sequence (P04062 whole entry, looked up): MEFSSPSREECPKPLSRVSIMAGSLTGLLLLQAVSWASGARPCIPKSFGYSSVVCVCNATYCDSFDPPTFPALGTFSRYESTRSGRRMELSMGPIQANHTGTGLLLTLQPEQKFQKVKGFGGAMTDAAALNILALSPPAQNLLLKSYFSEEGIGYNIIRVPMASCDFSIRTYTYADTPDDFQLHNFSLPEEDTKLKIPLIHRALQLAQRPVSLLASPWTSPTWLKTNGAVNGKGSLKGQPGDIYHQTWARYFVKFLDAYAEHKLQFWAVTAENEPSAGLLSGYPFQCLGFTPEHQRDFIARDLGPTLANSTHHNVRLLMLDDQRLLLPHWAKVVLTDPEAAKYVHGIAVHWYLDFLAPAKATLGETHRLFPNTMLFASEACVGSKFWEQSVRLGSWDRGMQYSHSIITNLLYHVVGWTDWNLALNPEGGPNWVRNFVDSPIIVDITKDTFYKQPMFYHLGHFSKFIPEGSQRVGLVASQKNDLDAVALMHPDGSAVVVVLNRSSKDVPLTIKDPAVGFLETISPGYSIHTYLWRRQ
# Glucocorticoid receptor (Homo sapiens), sequence (P04150 whole entry, looked up, the tested form may be a part): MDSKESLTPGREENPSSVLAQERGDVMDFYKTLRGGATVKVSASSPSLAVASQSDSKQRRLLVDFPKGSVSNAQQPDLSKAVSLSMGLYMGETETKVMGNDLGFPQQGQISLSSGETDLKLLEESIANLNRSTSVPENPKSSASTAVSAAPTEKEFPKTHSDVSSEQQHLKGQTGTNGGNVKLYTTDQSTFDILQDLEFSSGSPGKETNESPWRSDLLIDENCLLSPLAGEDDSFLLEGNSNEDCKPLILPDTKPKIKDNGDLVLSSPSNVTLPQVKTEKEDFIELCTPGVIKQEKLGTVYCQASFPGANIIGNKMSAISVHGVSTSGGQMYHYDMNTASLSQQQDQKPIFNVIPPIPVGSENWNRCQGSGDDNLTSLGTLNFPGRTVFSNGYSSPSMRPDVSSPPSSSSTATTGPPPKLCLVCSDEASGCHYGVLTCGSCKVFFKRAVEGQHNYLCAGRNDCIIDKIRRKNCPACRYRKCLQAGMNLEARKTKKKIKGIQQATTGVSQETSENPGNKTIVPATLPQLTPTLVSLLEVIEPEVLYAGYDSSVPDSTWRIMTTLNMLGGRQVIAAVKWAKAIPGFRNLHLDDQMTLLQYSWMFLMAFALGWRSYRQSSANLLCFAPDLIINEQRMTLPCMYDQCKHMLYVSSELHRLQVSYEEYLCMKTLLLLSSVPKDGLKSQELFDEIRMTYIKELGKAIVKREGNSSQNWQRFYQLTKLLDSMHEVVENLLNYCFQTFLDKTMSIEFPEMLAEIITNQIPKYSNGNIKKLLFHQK
# Ubiquitin carboxyl-terminal hydrolase 1 (Homo sapiens), sequence (O94782 whole entry, looked up): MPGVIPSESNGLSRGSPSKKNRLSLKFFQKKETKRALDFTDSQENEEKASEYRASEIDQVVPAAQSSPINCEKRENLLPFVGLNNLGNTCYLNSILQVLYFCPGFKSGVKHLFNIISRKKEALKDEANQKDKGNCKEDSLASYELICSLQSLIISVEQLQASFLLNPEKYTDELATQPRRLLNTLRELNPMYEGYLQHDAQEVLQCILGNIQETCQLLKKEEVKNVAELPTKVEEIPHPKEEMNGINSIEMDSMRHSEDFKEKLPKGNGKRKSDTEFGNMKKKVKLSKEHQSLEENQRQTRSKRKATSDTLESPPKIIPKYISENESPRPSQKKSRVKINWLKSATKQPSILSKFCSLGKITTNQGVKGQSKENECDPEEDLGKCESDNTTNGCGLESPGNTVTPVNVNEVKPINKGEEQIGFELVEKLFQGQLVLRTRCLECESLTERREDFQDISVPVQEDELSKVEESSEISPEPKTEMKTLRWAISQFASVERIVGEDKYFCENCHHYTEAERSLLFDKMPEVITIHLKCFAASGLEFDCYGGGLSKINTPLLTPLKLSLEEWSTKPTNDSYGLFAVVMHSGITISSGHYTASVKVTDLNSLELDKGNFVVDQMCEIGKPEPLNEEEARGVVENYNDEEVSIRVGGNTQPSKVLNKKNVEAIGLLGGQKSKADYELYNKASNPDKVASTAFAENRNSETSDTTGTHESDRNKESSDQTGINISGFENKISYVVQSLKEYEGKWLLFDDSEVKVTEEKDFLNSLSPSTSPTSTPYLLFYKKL
# Dual specificity protein kinase CLK4 (Homo sapiens), sequence (Q9HAZ1 whole entry, looked up): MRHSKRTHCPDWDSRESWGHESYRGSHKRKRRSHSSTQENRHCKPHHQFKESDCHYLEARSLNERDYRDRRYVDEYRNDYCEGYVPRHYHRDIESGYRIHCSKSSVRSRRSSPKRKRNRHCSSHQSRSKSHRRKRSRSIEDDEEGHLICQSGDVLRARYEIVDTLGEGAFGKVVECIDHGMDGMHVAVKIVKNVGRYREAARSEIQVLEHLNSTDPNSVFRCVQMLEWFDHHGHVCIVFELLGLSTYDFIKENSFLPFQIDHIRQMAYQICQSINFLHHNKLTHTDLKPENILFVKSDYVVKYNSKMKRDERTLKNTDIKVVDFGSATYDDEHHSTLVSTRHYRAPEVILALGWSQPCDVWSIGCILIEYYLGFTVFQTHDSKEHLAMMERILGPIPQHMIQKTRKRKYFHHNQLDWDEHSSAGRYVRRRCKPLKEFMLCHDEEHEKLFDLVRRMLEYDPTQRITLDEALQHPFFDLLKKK
smiles,measurement,setting,value
COc1ncc2nc(-c3cc(F)cc(F)c3)c(=O)n(-c3ccccc3)c2n1,Potency,[1],> 11.4 µM (inactive)
same,"activity change, negative = inhibition",[2],-20.2% (inactive)
same,Potency,[3],1.26 µM (active)
same,"activity change, negative = inhibition",[4],-3.83% (inactive)
same,"activity, negative = inhibition",[5],-1.05% (inactive)
same,Potency,[6],> 9.22 µM (inactive)
same,Potency,[7],> 46 µM (inactive)
same,outcome,[8],inactive
same,"activity change, negative = inhibition",[9],3.41% (inactive)
same,max response,[9]; [21],11.4%
same,max response,[9]; [22],11.8%
same,Potency,[10],inactive
same,Potency,[11],inactive
same,Potency,[12],inactive
same,Potency,[13],inactive
same,Potency,[14],inactive
Cc1ccccc1-c1cc(NCCN2CCOCC2)ncn1,Potency,[1],> 11.4 µM (inactive)
same,"activity change, negative = inhibition",[2],-3.13% (inactive)
same,Potency,[3],31.6 µM (active)
same,"activity change, negative = inhibition",[4],-3.03% (inactive)
same,"activity, negative = inhibition",[5],2.72% (inactive)
same,Potency,[6],> 46 µM (inactive)
same,Potency,[7],> 46 µM (inactive)
same,outcome,[8],inactive
same,Potency,[15],inactive
same,"activity change, negative = inhibition",[9],-1.17% (inactive)
same,max response,[9]; [21],-3.29%
same,max response,[9]; [22],-5.46%
same,Potency,[10],inactive
same,Potency,[11],inactive
same,Potency,[12],inactive
same,Potency,[13],inactive
same,Potency,[14],inactive
CN(C)c1ncc2nc(-c3cccs3)c(=O)n(CCC#N)c2n1,Potency,[1],> 11.4 µM (inactive)
same,"activity change, negative = inhibition",[2],0.25% (inactive)
same,"activity change, negative = inhibition",[4],-7.03% (inactive)
same,"activity, negative = inhibition",[5],4.64% (inactive)
same,Potency,[6],> 9.22 µM (inactive)
same,Potency,[7],> 46 µM (inactive)
same,outcome,[8],inactive
same,Potency,[15],inactive
same,"activity change, negative = inhibition",[9],5.59% (inactive)
same,max response,[9]; [21],20.3%
same,max response,[9]; [22],26.4%
same,Potency,[10],inactive
same,Potency,[11],inactive
same,Potency,[13],inactive
same,Potency,[14],inactive
same,Potency,[16],inactive
same,Potency,[17],inactive
COCCn1c(=O)c(-c2cccs2)nc2cnc(N(C)C)nc21,Potency,[1],> 11.4 µM (inactive)
same,"activity change, negative = inhibition",[2],-5.67% (inactive)
same,Potency,[3],2 µM (active)
same,"activity change, negative = inhibition",[4],10.2% (inactive)
same,"activity, negative = inhibition",[5],-4.44% (inactive)
same,Potency,[6],> 9.22 µM (inactive)
same,Potency,[7],> 46 µM (inactive)
same,outcome,[8],inactive
same,Potency,[15],inactive
same,Potency,[18],inactive
same,"activity change, negative = inhibition",[9],3.99% (inactive)
same,max response,[9]; [21],26.2%
same,max response,[9]; [22],28.7%
same,Potency,[10],inactive
same,Potency,[11],inactive
same,Potency,[12],inactive
same,Potency,[14],inactive
same,Potency,[16],inactive
same,Potency,[17],inactive
Cc1cccc(CNc2nc(-c3ccc4c(c3)OCO4)nc3ccccc23)c1,Potency,[1],> 11.4 µM (inactive)
same,"activity change, negative = inhibition",[2],-27.3% (inactive)
same,Potency,[3],0.631 µM (active)
same,"activity, negative = inhibition",[5],-19.3% (inactive)
same,Potency,[7],> 46 µM (inactive)
same,outcome,[8],inactive
same,Potency,[18],inactive
same,"activity change, negative = inhibition",[9],-7.8% (inactive)
same,max response,[9]; [21],-19.2%
same,max response,[9]; [22],-24.8%
same,Potency,[10],inactive
same,Potency,[11],inactive
same,Potency,[12],inactive
same,Potency,[13],inactive
same,Potency,[14],inactive
same,Potency,[16],inactive
same,outcome,[19],inactive
same,outcome,[20],inactive

# Reference: PubChem BioAssay (NCATS)
